Key:
Assay in all cases: DAPPL (digital affinity profiling via proximity ligation, sequencing); 10 mM Tris-HCl pH 7.5, 50 mM NaCl, 1 mM DTT, 4% glycerol, room temperature, 30 min; GST-TFs on glutathione beads, 16-mer random dsDNA library, 0.1% formaldehyde crosslink after washing; high values mean tight binding
FLI1 = target: T1, FLI1 (Homo sapiens, UniProt Q01543 1-452); conditions: protein: recombinant; tags: N-terminal GST; dsDNA, one strand shown
T1 sequence: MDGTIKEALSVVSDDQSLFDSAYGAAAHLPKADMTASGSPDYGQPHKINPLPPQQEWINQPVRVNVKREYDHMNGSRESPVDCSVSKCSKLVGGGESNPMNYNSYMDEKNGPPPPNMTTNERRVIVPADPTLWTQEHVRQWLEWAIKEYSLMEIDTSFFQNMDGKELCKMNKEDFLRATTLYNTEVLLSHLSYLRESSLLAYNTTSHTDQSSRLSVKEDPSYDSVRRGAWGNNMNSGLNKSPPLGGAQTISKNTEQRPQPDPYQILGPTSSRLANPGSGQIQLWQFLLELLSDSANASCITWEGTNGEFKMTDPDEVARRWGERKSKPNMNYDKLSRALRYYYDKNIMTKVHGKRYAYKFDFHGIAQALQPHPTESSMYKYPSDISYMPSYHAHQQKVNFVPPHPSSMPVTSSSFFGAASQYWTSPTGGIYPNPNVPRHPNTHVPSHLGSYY
Method in brief: (§1)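 Human transcription factors carrying a GST fusion were produced in yeast, bound to glutathione beads, tagged with DNA barcodes and pooled together with a tag-only sample. Each pool was held with 200 nmole of a random double-stranded 16-mer DNA library in Tris/NaCl/DTT/glycerol buffer for 30 min at room temperature, then washed, crosslinked in 0.1% formaldehyde, proximity-ligated with BsaI/T4 ligase (1 h, 37 °C), PCR-amplified and sequenced on an Illumina NextSeq500. Binding signal is the read frequency of each hexamer for a given factor divided by its frequency in the tag-only sample.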

ELK1 = target: T2, ELK1 (Homo sapiens, UniProt P19419 1-428); conditions: protein: recombinant; tags: N-terminal GST; dsDNA, one strand shown
T2 sequence: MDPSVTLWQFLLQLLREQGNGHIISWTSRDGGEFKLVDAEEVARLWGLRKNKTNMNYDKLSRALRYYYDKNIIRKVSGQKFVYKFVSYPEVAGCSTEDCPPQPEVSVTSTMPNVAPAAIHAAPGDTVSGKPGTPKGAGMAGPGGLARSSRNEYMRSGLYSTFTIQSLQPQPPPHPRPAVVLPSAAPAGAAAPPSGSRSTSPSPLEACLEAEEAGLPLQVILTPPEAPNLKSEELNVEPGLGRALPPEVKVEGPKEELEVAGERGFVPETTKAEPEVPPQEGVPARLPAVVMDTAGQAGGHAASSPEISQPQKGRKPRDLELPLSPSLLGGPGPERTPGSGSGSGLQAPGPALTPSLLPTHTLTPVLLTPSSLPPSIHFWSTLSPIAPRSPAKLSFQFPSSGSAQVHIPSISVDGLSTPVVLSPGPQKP
Method in brief: as §1

GABPA = target: T3, GABPA (Homo sapiens, UniProt Q06546 1-454); conditions: protein: recombinant; tags: N-terminal GST; dsDNA, one strand shown
T3 sequence: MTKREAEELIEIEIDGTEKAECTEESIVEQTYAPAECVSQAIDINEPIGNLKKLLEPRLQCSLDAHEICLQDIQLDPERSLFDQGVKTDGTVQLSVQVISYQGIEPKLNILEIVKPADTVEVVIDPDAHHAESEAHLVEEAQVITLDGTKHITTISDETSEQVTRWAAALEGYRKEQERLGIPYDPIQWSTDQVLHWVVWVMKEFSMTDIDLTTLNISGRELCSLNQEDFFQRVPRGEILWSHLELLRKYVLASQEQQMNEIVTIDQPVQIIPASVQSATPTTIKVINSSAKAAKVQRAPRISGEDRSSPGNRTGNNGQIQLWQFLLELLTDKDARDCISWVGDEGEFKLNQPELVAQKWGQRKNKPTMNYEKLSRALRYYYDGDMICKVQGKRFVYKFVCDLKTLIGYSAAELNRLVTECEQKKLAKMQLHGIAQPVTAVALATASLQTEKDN
Method in brief: as §1

ERG = target: T4, ERG (Homo sapiens, UniProt P11308 1-479); conditions: protein: recombinant; tags: N-terminal GST; dsDNA, one strand shown
T4 sequence: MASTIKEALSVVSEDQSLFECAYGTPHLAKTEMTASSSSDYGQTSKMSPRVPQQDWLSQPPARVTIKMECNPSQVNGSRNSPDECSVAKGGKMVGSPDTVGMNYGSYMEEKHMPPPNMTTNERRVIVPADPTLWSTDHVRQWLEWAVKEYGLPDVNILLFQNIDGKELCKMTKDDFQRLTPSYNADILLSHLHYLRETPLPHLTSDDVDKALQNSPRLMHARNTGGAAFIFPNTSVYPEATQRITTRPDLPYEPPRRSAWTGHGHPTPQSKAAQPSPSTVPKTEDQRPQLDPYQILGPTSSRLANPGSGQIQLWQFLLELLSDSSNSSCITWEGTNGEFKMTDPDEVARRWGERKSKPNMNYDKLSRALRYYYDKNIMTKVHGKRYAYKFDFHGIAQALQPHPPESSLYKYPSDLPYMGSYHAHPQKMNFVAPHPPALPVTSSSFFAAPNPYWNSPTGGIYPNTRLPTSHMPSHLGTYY
Method in brief: as §1

ELF1 = ELF1 (Homo sapiens, UniProt P32519 1-619); conditions: protein: recombinant; tags: N-terminal GST; dsDNA, one strand shown
Method in brief: as §1

EHF = target: T5, EHF (Homo sapiens, UniProt Q9NZC4 1-300); conditions: protein: recombinant; tags: N-terminal GST; dsDNA, one strand shown
T5 sequence: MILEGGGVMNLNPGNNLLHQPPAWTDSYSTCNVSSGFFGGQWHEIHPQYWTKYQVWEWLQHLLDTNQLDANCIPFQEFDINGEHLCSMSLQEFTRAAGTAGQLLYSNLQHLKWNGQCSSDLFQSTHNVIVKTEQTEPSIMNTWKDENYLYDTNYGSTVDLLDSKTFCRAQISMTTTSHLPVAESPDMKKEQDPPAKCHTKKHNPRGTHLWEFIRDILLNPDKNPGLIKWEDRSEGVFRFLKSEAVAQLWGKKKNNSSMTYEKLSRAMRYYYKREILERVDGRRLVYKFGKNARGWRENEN
Method in brief: as §1

SPI1 = SPI1 (Homo sapiens, UniProt P17947 1-270); conditions: protein: recombinant; tags: N-terminal GST; dsDNA, one strand shown
Method in brief: as §1

SPIB = SPIB (Homo sapiens, UniProt Q01892 1-262); conditions: protein: recombinant; tags: N-terminal GST; dsDNA, one strand shown
Method in brief: as §1

ELK3 = target: T6, ELK3 (Homo sapiens, UniProt P41970 1-407); conditions: protein: recombinant; tags: N-terminal GST; dsDNA, one strand shown
T6 sequence: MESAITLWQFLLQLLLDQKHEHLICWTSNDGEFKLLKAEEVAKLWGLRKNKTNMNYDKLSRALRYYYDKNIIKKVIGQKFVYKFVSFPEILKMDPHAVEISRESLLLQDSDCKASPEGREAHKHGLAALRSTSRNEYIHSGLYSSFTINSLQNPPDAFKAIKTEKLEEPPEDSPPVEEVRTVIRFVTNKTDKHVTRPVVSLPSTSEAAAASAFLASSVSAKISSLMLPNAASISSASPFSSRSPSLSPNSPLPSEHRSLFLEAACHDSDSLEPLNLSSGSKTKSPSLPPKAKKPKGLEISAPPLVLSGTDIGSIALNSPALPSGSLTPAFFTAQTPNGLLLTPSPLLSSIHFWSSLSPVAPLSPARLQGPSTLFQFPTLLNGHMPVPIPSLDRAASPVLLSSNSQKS
Method in brief: as §1

FEV = target: T7, FEV (Homo sapiens, UniProt Q99581 1-238); conditions: protein: recombinant; tags: N-terminal GST; dsDNA, one strand shown
T7 sequence: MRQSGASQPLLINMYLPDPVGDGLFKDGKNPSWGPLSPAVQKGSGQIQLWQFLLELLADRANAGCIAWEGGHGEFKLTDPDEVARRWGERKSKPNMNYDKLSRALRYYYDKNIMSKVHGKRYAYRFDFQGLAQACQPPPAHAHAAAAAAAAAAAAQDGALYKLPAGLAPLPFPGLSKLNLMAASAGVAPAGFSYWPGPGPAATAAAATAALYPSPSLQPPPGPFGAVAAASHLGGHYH
Method in brief: as §1

ETV5 = ETV5 (Homo sapiens, UniProt P41161 1-510); conditions: protein: recombinant; tags: N-terminal GST; dsDNA, one strand shown
Method in brief: as §1

HSF1 = HSF1 (Homo sapiens, UniProt Q00613 1-529); conditions: protein: recombinant; tags: N-terminal GST; chain copies: 3; dsDNA, one strand shown
Method in brief: as §1

SPIC = target: T8, SPIC (Homo sapiens, UniProt Q8N5J4 1-248); conditions: protein: recombinant; tags: N-terminal GST; dsDNA, one strand shown
T8 sequence: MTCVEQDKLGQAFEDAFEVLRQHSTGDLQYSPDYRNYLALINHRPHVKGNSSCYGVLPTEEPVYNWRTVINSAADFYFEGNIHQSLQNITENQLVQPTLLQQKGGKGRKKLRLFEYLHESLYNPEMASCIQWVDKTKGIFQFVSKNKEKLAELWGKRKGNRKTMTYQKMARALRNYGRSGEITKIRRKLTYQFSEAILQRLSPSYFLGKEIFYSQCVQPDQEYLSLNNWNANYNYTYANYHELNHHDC
Method in brief: as §1

ELF4 = ELF4 (Homo sapiens, UniProt Q99607 1-663); conditions: protein: recombinant; tags: N-terminal GST; dsDNA, one strand shown
Method in brief: as §1

ELK4 = target: T9, ELK4 (Homo sapiens, UniProt P28324-2 1-405); conditions: protein: recombinant; tags: N-terminal GST; dsDNA, one strand shown
T9 sequence: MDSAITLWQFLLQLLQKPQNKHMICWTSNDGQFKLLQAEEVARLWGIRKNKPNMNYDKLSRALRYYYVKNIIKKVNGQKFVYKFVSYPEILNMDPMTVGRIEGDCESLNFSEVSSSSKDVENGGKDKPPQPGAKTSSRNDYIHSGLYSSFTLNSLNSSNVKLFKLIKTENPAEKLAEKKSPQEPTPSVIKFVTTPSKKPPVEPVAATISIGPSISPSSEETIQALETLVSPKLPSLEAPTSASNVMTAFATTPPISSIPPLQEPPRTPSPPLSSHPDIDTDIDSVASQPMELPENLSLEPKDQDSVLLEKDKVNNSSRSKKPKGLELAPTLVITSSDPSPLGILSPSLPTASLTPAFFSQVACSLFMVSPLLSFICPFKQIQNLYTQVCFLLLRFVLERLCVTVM
Method in brief: as §1

ETV2 = target: T10, ETV2 (Homo sapiens, UniProt O00321 1-342); conditions: protein: recombinant; tags: N-terminal GST; dsDNA, one strand shown
T10 sequence: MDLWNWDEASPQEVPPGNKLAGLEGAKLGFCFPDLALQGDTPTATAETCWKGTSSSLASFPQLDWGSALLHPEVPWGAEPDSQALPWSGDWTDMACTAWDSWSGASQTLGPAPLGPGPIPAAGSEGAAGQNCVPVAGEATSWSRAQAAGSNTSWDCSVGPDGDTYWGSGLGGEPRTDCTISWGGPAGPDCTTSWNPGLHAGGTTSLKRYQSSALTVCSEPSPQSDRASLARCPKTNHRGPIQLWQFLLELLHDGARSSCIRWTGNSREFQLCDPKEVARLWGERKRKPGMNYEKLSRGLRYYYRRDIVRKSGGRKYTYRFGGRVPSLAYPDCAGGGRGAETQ
Method in brief: as §1

ELF3 = target: T11, ELF3 (Homo sapiens, UniProt P78545 1-371); conditions: protein: recombinant; tags: N-terminal GST; dsDNA, one strand shown
T11 sequence: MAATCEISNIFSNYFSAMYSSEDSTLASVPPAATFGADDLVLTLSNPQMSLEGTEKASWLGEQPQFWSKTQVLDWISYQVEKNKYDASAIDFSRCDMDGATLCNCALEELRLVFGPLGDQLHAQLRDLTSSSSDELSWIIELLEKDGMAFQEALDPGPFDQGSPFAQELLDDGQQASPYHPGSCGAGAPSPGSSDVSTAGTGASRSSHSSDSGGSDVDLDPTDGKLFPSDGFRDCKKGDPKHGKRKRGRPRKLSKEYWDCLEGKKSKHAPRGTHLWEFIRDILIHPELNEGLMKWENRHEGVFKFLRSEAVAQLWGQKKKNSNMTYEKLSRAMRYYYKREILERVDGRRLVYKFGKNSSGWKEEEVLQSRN
Method in brief: as §1

CRX = CRX (Homo sapiens, UniProt O43186 1-299); conditions: protein: recombinant; tags: N-terminal GST; dsDNA, one strand shown
Method in brief: as §1

ETV1 = ETV1 (Homo sapiens, UniProt P50549 1-477); conditions: protein: recombinant; tags: N-terminal GST; dsDNA, one strand shown
Method in brief: as §1

ELF1, sequence (P32519 whole entry): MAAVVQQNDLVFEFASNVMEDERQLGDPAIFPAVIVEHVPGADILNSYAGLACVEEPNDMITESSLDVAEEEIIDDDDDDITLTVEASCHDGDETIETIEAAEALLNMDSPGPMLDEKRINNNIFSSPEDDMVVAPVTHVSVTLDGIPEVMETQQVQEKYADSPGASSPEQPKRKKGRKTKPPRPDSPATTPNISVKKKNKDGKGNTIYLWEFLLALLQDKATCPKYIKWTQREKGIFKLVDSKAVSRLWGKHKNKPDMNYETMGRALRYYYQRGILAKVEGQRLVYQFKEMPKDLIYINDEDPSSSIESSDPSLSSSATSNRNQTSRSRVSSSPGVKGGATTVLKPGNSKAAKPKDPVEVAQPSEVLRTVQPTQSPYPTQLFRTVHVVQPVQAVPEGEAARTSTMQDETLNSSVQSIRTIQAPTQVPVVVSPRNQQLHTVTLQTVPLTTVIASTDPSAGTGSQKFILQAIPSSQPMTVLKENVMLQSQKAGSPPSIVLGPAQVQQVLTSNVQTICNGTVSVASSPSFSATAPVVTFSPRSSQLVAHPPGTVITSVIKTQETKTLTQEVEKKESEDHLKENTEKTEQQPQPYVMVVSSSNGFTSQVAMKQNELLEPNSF
ELF4, sequence (Q99607 whole entry): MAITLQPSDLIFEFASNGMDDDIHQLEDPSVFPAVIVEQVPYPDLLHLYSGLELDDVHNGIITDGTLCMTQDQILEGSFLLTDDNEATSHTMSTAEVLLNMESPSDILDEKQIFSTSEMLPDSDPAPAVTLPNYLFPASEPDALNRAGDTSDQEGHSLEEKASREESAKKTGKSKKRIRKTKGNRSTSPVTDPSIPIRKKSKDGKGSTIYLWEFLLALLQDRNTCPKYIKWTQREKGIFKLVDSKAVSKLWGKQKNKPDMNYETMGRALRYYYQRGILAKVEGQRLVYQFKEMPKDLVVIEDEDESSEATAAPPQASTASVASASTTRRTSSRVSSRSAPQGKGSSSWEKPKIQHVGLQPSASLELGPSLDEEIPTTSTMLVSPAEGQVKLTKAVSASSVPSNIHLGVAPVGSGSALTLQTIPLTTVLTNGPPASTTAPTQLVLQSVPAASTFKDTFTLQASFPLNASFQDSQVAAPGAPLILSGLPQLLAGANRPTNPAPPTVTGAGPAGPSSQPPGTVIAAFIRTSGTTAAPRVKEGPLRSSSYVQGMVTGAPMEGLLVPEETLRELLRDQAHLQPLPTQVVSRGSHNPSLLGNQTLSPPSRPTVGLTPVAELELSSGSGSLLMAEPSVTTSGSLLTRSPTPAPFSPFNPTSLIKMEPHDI
ETV1, sequence (P50549 whole entry): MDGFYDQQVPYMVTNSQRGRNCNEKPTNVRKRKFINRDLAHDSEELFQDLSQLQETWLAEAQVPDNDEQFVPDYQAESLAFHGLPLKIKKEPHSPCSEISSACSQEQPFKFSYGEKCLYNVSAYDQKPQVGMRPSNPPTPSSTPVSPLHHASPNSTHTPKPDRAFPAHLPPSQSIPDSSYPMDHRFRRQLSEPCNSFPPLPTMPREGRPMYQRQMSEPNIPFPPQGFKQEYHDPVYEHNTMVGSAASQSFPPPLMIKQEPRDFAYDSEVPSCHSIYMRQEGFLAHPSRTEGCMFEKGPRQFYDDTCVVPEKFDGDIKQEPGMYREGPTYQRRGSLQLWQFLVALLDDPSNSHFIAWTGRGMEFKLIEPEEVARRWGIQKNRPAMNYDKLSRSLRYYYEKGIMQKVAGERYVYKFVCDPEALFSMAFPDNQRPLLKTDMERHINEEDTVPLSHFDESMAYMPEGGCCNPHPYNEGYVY
SPIB, sequence (Q01892 whole entry): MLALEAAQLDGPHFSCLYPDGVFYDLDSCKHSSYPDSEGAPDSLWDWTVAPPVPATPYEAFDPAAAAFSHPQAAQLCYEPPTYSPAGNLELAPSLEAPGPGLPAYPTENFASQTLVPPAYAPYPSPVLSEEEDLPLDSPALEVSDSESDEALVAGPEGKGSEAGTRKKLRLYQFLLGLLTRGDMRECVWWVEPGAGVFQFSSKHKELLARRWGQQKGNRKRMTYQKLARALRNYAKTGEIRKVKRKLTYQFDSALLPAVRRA
HSF1, sequence (Q00613 whole entry): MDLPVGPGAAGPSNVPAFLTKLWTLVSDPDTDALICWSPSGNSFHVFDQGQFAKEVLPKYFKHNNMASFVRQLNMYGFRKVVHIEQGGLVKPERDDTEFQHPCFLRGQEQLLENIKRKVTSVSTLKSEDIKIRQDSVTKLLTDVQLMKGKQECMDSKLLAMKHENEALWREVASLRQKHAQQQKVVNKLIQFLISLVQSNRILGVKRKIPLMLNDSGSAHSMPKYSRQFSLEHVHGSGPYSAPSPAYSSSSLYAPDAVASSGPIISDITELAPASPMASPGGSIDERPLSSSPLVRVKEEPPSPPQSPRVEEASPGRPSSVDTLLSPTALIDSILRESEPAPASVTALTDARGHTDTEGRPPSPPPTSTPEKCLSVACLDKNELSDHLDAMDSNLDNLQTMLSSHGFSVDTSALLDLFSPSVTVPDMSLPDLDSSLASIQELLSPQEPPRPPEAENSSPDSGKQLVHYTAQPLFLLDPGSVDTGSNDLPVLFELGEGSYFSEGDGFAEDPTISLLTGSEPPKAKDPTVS
ETV5, sequence (P41161 whole entry): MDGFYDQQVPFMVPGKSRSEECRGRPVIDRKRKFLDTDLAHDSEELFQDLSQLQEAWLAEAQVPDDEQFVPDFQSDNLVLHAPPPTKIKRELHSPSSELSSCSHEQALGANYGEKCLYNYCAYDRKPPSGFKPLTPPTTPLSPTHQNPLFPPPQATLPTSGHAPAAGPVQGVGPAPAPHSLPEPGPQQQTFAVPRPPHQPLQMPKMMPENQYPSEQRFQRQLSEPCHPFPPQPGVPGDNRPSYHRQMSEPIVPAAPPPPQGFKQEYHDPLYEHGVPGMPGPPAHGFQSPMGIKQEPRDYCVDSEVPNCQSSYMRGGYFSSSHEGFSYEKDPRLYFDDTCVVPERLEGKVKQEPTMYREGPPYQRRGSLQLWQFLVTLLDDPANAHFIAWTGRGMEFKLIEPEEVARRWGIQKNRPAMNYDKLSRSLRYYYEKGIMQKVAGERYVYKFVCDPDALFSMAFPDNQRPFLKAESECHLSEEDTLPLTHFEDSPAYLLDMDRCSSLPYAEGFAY
CRX, sequence (O43186 whole entry): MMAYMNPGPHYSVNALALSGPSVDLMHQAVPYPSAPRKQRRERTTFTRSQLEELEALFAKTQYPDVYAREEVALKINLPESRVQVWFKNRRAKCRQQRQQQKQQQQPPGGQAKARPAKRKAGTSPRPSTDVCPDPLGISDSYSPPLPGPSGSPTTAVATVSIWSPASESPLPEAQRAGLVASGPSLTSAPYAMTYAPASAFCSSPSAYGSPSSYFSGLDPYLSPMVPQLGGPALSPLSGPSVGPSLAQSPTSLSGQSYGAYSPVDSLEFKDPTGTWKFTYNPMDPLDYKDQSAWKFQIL

TCTATC
binding signal (FLI1): 1.25 fold enrichment (6-mer frequency, TF over GST control) | binding signal (ELK1): 1.27 fold enrichment (6-mer frequency, TF over GST control) | binding signal (GABPA): 1.21 fold enrichment (6-mer frequency, TF over GST control) | binding signal (ERG): 1.21 fold enrichment (6-mer frequency, TF over GST control) | binding signal (ELF1): 1.25 fold enrichment (6-mer frequency, TF over GST control) | binding signal (EHF): 1.19 fold enrichment (6-mer frequency, TF over GST control) | binding signal (SPI1): 1.22 fold enrichment (6-mer frequency, TF over GST control) | binding signal (SPIB): 1.17 fold enrichment (6-mer frequency, TF over GST control) | binding signal (ELK3): 1.37 fold enrichment (6-mer frequency, TF over GST control) | binding signal (FEV): 1.16 fold enrichment (6-mer frequency, TF over GST control) | binding signal (ETV5): 1.19 fold enrichment (6-mer frequency, TF over GST control) | binding signal (HSF1): 1.43 fold enrichment (6-mer frequency, TF over GST control) | binding signal (SPIC): 1.23 fold enrichment (6-mer frequency, TF over GST control) | binding signal (ELF4): 1.25 fold enrichment (6-mer frequency, TF over GST control) | binding signal (ELK4): 1.24 fold enrichment (6-mer frequency, TF over GST control) | binding signal (ETV2): 1.27 fold enrichment (6-mer frequency, TF over GST control) | binding signal (ELF3): 1.29 fold enrichment (6-mer frequency, TF over GST control) | binding signal (CRX): 1.32 fold enrichment (6-mer frequency, TF over GST control) | binding signal (ETV1): 1.16 fold enrichment (6-mer frequency, TF over GST control)
